Compound activity as filed in PubChem.
Wnt act: activators of Wnt/beta-catenin signaling; Wnt/beta-catenin reporter cell assay, activator, plate reader; activation, % at 9.35 µM; 1.2% of 300,000 active; in the data active = activation above about 30%, passing the limit was not always enough; inconclusive = no clear call, values can overlap the other calls;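 note: 0% = neutral control wells and 100% = positive control wells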
esBAF inh: SWI/SNF esBAF complex inhibition; AID 602393; reporter increase, % at 12.5 µM; mouse ES cells, Bmi1-luciferase knock-in reporter, 24 h; 100% = twice the neutral-well signal; 2% of 350,000 active; in the data active = activation above about 40%; inconclusive = no clear call, values can overlap the other calls;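 note: 0% = median of the plate's neutral control wells and 100% = double that signal; a rise in the Bmi1 reporter signal indicates esBAF inhibition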
HSF-1 act: increases HSF-1 driven luciferase reporter signal | NIH3T3-HGL HSF-1 luciferase reporter, MG132, 8 h; 100% = twice DMSO control signal | activation, % at 9 µM | 1.7% of 300,000 active;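 active = mean replicate activation of at least 50% with a set share of replicates each reaching 50%; inconclusive = only one of those two conditions met; inactive = mean below 50% and too few replicates reaching it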;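 note: 0% = median of the neutral control wells and 100% = twice that signal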
HSF1 inh: HSF1 inhibition. AID 2098. activity change, negative = inhibition, % at 7.5 µM (by protocol). 0.77% of 300,000 active. NIH3T3-HGL HSE-luciferase, MG132-induced, luminescence 8 h; active compounds read low;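 active = more than half of replicate wells show activity change below -50%, luminescence cut by over half; inconclusive = some wells, but at most half, below -50%; inactive = no replicate well below -50%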;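 note: luciferase reports HSF-1 transcriptional activity via heat shock element; 0% = median of DMSO wells and -100% = zero luminescence signal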
MITF TRPM1 HTS: MITF TRPM1 promoter activation in melanoma cells. activation, % at 12.5 µM. 0.75% of 300,000 active. SK-MEL-5 TRPM1-promoter luciferase, 24 h; % of positive control, neutral wells = 0;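 active = mean activation of at least 80% with every replicate also reaching 80%; inconclusive = mean reaches 80% but some replicate falls short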;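 note: 0% = neutral control wells and 100% = parthenolide positive control wells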
* hit, by the source's call; ? = inconclusive; . = no result given. Shown are actives, neighbours in structure and some others; about 3.8% of the full set was active somewhere.

SMILES | Wnt act | esBAF inh | HSF-1 act | HSF1 inh | MITF TRPM1 HTS
O=C(CCc1ccccc1)Nc1ccc(NC(=O)c2ccco2)nc1 | 36* | 36 | 1 | 0 | ?
CO[C@@H]1CN(C)C(=O)c2cc(NS(C)(=O)=O)ccc2OC[C@@H](C)N(Cc2cccnc2)C[C@H]1C | . | -3 | . | . | .
COc1ccc(Cn2nnnc2C(c2ccc(N(C)C)cc2)N2CCC(C)CC2)cc1 (configuration not stated) | -4 | 1 | 16 | 8 | .
CC(C)NC(=O)Nc1ccc2c(c1)C(=O)N([C@H](C)CO)C[C@@H](C)[C@@H](CN(C)Cc1ccc(Cl)c(Cl)c1)O2 | . | -2 | . | . | .
CN(CCC#N)C(=O)COC(=O)c1ccc(Cl)cc1O | 1 | -2 | -18 | 3 | 10
O=c1c2ccccc2nnn1CSc1ccccc1F | ? | . | 82* | 29 | 17
CCCC#Cc1ccc2c(c1)O[C@@H](CN(C)C(=O)NC(C)C)[C@H](C)CN([C@@H](C)CO)S2(=O)=O | . | 3 | . | . | .
CN1C[C@H](O)COC[C@@H]2O[C@@H](CC(=O)NC3CCC3)CC[C@H]21 | . | 1 | . | . | .
COC(=O)c1cnc(N2CCCN(S(=O)(=O)c3ccc(C(F)(F)F)cc3)CC2)nc1C(F)(F)F | -2 | . | 53* | 15 | .
CNC(=O)c1ccsc1NC(=O)c1sc2ccccc2c1Cl | ? | 43* | 32 | 15 | 77
Cc1ccc(OCC(=O)Nc2ccc(F)cc2)c([N+](=O)[O-])n1 | 12 | . | 35 | 2 | 104*
O=C(N/N=C/c1ccccc1O)NC12CC3CC(CC(C3)C1)C2 | 19 | 15 | -10 | -1 | 136*
CC=Cc1ccc2n(c1=O)C[C@H]1[C@H](CO)[C@@H](C(=O)NCc3ccc4c(c3)OCO4)[C@@H]2N1C(=O)C1CC1 (mixture of isomers) | . | -18 | . | . | .
CCCC(=O)N1C[C@@H]2[C@H](c3ccccc31)[C@@H](CO)N2C(=O)CC1CC1 | . | 10 | . | . | .
CCCNC(=O)C[C@@H]1CC[C@@H]2[C@H](COC[C@H](O)CN2C(=O)c2cccnc2)O1 | . | 1 | . | . | .
N#CC1=C(N)NC(SCc2ccc(F)cc2)=C(C#N)C12CCCCC2 | . | -9 | 166* | 119 | -3
N#C[C@@H]1N[C@@H](CO)[C@H]1c1ccc(C#CC2CCCC2)cc1 | . | 0 | . | . | .
COc1ccc(-c2noc(COc3ccc4c(c3)OCO4)n2)cc1 | . | -6 | -6 | -4 | 10
COc1cccc2nc3cc(C)c(C)cc3nc12 | 34* | -8 | ? | 18 | 0
C[C@@H]1CCCCO[C@H](CN(C)C(=O)Cc2ccccc2)[C@@H](C)CN([C@H](C)CO)C(=O)c2cc(NC(=O)Nc3ccc(F)cc3)ccc2O1 | . | 0 | . | . | .
CN=c1scc(C)n1/N=C/c1ccc(O)cc1 | . | 26 | . | . | .
CN(C)c1ccc(NC(=O)c2ccc3nc[nH]c3c2)cc1 | 22 | 48* | 2 | 5 | 71
CSCCC(NC(=O)c1ccco1)C(=O)NC1CCC(C)CC1 (configuration not stated) | 24 | 62* | . | . | 112*
COc1ccccc1-c1cnc2c(c1)C(=O)N([C@@H](C)CO)C[C@@H](C)[C@H](CN(C)C(=O)c1ccncc1)O2 | . | -5 | . | . | .
O=C(CCCOC(=O)c1ccc(O)cc1)c1ccccc1 | -3 | 43* | . | . | 24
SMILES | Wnt act | esBAF inh | HSF-1 act | HSF1 inh | MITF TRPM1 HTS
N/C(=N/OC(=O)c1cccc([N+](=O)[O-])c1)c1cccc([N+](=O)[O-])c1 | 6 | . | 16 | 6 | 42
COc1ccc(S(=O)(=O)Nc2ccc3c(c2)C(=O)N([C@@H](C)CO)C[C@H](C)[C@@H](CN(C)S(=O)(=O)c2ccc(F)cc2)O3)cc1 | . | -2 | . | . | .
O=C(Nc1cccc(-c2ccc(N3CCOCC3)nn2)c1)c1ccccc1Cl | -3 | 54* | 28 | 20 | 107*
CN1C(=O)c2cc(NC(=O)c3cccs3)ccc2OC[C@H]2O[C@@H](CC(=O)O)CC[C@@H]21 | . | 0 | . | . | .
Cc1cc(C(=O)NNS(=O)(=O)c2ccc(F)cc2)nn1C(C)(C)C | 1 | -2 | -79 | -71* | -7
COc1cc(OC)cc(C(=O)OCC(=O)NCc2ccco2)c1 | 47* | -4 | . | . | -4
S=C(NCCC(c1ccccc1)c1ccccc1)Nc1ccc(Cl)cc1 | . | -3 | 54* | 41 | 1
COc1ccc(C(C(=O)NC2CCCCC2)N(C(=O)CCCC(=O)Nc2ccccn2)c2ccc3c(c2)OCCO3)cc1 (configuration not stated) | . | -5 | -11 | -3 | -11
Cc1ccccc1OCC(=O)NCCNC(=O)c1cccnc1 | 0 | 9 | -37 | -24 | -3
CCSc1nnc(NC(=O)c2ccc3nc[nH]c3c2)s1 | -3 | 91* | . | . | 32
O=C(NC(=S)Nc1cccc2cccnc12)c1cccs1 | ? | . | 156* | 109 | 2
COc1ncccc1-c1nnn(-c2ccc(Cl)c(Cl)c2)n1 | 39* | 88* | 45 | 36 | 102*
Clc1ccc(N=C2SCC3CCCCN23)cc1 (configuration not stated) | 16 | 53* | 20 | 14 | 97*
CSc1ccccc1-c1nnc(-c2ccc(Cl)cc2Cl)o1 | . | . | 54* | 38 | 78
C[C@@H](O)C#Cc1cnc2c(c1)C(=O)N([C@@H](C)CO)C[C@H](C)[C@H](CN(C)C(=O)c1ccncc1)O2 | . | -3 | . | . | .
COc1ccc(OCc2cc(C(=O)N(C)CC3CCCCO3)no2)c(Cl)c1 (configuration not stated) | 19 | 41* | 36 | 11 | 44
CCOC(=O)Cc1csc(SCC(=O)Nc2cccc(Cl)c2)n1 | -2 | -11 | 58* | 19 | .
O=[N+]([O-])c1ccc(/C=N/N2CCCCC2)cc1 | 18 | 77* | 49 | 23 | 106*
Cc1ccc(OCCOCCn2cnc3ccccc3c2=O)c([N+](=O)[O-])c1 | -1 | . | 3 | 1 | -8
CCc1ccc(NC2=CC(=O)C(=O)c3ccccc32)cc1 | 33* | . | . | . | -103
C[C@H](CO)N1C[C@H](C)[C@H](CN(C)C(=O)c2ccc3c(c2)OCO3)Oc2cc(-c3cncnc3)ccc2S1(=O)=O | . | 4 | . | . | .
COc1cccc(CNc2ccc(F)c(Cl)c2)c1O | . | 25 | 75* | 61 | 88*
Cc1cc(C)cc(NC(=S)Nc2ccccn2)c1 | -6 | . | -4 | 12 | 5
Fc1ccccc1NC(=S)NCCc1ccc(Cl)cc1 | 21 | 59* | . | . | ?
NC(=O)c1ccc(NC(=O)CSc2nnc(-c3ccc4c(c3)OCO4)o2)cc1 | -1 | -2 | . | . | 17
O=C(Cc1nc2ccccc2[nH]1)c1ccc(Cl)cc1 | 9 | 33 | 43 | 4 | 45
COCC#Cc1ccc2c(c1)O[C@H](CN(C)C(=O)Nc1ccc(OC)cc1)[C@H](C)CN([C@H](C)CO)S2(=O)=O | . | -2 | . | . | .
O=C(N/N=C\c1ccoc1)c1ccco1 | 0 | . | 9 | -1 | -2
